For some assays here: Entries with a potency or affinity are not part of this list.
How the values were obtained:
Parameters in all cases: scale not given: direction of the effect not stated beside the values
[1] = biological target: Protein translocase subunit SecA (Escherichia coli (strain K12)) (UniProt P10408); experiment: Assay to Identify E. coli SecA ATPase Inhibitors; type: functional; details: 30 µM
[2] = biological target: T1, Ubiquitin-activating enzyme e1, putative (Leishmania donovani (strain BPK282A1)) (UniProt E9BSI1); experiment: Leishmania donovani Ubiquitin Activating Enzyme (LdE1); type: functional; details: 30 µM
T1 sequence (whole entry): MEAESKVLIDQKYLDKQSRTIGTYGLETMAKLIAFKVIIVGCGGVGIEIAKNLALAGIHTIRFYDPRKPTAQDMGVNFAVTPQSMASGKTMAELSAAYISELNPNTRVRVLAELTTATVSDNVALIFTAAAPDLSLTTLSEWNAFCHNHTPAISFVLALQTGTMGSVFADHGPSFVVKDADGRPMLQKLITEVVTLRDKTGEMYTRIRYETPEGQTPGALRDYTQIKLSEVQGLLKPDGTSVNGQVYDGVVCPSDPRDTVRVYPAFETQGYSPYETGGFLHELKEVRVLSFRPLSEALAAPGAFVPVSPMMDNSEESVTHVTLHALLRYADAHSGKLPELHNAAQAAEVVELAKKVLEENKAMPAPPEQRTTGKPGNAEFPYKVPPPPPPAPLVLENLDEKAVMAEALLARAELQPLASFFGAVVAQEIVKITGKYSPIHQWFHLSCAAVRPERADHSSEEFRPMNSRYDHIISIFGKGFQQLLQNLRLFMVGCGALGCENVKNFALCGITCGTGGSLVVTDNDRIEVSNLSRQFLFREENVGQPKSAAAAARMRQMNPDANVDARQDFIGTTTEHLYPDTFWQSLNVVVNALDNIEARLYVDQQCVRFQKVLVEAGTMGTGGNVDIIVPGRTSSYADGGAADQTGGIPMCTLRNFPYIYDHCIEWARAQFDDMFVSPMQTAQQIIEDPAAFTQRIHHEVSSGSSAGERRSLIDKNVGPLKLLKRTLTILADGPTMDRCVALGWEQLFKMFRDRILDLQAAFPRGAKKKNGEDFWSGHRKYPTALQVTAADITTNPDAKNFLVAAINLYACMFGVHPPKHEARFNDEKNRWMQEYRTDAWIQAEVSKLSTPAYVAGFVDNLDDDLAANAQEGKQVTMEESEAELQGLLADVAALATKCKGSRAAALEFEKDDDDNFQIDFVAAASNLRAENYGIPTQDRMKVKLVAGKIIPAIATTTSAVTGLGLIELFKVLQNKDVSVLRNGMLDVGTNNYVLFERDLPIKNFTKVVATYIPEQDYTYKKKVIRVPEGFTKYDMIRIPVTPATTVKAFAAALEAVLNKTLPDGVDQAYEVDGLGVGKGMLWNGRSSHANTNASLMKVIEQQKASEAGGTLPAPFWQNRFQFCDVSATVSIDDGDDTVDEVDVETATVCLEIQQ

[3] = biological target: AMP-activated protein kinase, AMPK (Homo sapiens) (UniProt P54646+O43741+P54619+Q9UGJ0+Q9Y478+Q13131+Q9UGI9); experiment: AMP-dependent Kinase enzyme assay. An in vitro enzyme assay that detects ADP turnover that is directly proportional to AMPK activity. This uses naive AMPK that is activated during the assay with MK-8722; type: functional; details: 30 µM
[4] = biological target: Sialic acid-binding Ig-like lectin 9 (Homo sapiens) (UniProt Q9Y336); experiment: Hs-Siglec9 ALPHAscreen SOP 20170721; details: 10 µM
Trypanosoma cruzi = experiment: Trypanosoma cruzi phosphomannomutase and mannose-1-phosphate guanylyltransferase assay; type: functional; details: 10 µM
[5] = biological target: T2, Arginase-2, mitochondrial (Homo sapiens) (UniProt P78540); experiment: in vitro enzyme assay to detect the production of urea directly proportional to the activity of Arginase II; type: functional; details: 33.3 µM; further: in the data most compounds retested in dose-response had high values
T2 sequence (whole entry): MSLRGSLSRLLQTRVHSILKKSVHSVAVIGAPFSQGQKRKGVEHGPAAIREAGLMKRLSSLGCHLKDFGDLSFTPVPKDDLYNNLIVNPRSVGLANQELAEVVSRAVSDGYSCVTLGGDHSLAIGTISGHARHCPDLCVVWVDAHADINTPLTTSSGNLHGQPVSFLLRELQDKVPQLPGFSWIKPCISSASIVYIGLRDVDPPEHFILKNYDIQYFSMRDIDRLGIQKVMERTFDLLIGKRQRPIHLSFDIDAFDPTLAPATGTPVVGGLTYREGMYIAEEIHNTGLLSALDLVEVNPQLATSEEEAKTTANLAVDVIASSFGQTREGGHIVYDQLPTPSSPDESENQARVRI

[6] = biological target: T3, Proteasome subunit beta (Trypanosoma cruzi) (UniProt O96673); experiment: Trypanosoma cruzi proteasome chymotrypsin-like activity (TcProtChymo) assay.; further: in the data most compounds retested in dose-response had high values; type: functional; details: 9.37 µM
T3 sequence (whole entry): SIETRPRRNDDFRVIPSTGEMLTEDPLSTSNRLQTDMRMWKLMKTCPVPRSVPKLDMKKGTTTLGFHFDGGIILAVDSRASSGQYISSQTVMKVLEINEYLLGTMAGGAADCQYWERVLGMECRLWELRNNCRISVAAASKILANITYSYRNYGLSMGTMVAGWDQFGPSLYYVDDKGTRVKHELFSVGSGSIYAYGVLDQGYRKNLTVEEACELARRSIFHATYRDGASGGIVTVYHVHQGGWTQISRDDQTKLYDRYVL

Homo sapiens = organism: Homo sapiens; experiment: To identify inhibition of the IFN signalling (Jak-Stat) pathway via expression of an eGFP reporter gene under the control of an IFN-stimulated response element (ISRE) containing MxA promoter.; type: functional; details: 30 µM
[7] = biological target: T4, Tyrosyl-tRNA synthetase, putative (Trypanosoma cruzi (strain CL Brener)) (UniProt Q4DSP6); experiment: Trypanosoma cruzi tyrosyl tRNA synthetase (TcYRS) _High Tyrosine SOP; type: functional; details: 30 µM; further: in the data most compounds retested in dose-response had high values
T4 sequence (whole entry): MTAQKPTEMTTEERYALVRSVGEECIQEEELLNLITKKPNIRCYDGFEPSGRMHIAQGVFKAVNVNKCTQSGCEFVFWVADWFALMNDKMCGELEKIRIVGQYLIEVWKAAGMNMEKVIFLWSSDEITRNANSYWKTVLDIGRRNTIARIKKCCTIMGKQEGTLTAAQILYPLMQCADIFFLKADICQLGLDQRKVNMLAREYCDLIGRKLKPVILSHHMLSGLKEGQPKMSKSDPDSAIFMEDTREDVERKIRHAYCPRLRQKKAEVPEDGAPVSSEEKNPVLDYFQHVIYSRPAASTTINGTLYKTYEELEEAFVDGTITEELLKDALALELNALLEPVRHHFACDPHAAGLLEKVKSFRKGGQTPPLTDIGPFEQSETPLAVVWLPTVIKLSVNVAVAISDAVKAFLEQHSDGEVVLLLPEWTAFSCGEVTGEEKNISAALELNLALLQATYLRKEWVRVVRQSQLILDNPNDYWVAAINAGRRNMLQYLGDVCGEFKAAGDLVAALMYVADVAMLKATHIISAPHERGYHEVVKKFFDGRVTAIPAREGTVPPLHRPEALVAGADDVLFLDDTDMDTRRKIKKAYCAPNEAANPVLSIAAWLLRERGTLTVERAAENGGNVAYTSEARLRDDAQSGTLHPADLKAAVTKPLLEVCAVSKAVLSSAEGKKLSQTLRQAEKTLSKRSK

[8] = biological target: T4, Tyrosyl-tRNA synthetase, putative (Trypanosoma cruzi (strain CL Brener)); experiment: Trypanosoma cruzi tyrosyl tRNA synthetase (TcYRS) SOP; type: functional; details: 30 µM
[9] = biological target: Chromo domain-containing protein 1 (Saccharomyces cerevisiae (strain ATCC 204508 / S288c) (Baker's yeast)) (UniProt P32657); experiment: ScCHD-1 Enzyme Inhibition Assay; type: functional; details: 30 µM; further: in the data most compounds retested in dose-response had high values
Sequence of Chromo domain-containing protein 1 (Saccharomyces cerevisiae (strain ATCC 204508 / S288c) (Baker's yeast)) (P32657 whole entry, the tested form may be a part): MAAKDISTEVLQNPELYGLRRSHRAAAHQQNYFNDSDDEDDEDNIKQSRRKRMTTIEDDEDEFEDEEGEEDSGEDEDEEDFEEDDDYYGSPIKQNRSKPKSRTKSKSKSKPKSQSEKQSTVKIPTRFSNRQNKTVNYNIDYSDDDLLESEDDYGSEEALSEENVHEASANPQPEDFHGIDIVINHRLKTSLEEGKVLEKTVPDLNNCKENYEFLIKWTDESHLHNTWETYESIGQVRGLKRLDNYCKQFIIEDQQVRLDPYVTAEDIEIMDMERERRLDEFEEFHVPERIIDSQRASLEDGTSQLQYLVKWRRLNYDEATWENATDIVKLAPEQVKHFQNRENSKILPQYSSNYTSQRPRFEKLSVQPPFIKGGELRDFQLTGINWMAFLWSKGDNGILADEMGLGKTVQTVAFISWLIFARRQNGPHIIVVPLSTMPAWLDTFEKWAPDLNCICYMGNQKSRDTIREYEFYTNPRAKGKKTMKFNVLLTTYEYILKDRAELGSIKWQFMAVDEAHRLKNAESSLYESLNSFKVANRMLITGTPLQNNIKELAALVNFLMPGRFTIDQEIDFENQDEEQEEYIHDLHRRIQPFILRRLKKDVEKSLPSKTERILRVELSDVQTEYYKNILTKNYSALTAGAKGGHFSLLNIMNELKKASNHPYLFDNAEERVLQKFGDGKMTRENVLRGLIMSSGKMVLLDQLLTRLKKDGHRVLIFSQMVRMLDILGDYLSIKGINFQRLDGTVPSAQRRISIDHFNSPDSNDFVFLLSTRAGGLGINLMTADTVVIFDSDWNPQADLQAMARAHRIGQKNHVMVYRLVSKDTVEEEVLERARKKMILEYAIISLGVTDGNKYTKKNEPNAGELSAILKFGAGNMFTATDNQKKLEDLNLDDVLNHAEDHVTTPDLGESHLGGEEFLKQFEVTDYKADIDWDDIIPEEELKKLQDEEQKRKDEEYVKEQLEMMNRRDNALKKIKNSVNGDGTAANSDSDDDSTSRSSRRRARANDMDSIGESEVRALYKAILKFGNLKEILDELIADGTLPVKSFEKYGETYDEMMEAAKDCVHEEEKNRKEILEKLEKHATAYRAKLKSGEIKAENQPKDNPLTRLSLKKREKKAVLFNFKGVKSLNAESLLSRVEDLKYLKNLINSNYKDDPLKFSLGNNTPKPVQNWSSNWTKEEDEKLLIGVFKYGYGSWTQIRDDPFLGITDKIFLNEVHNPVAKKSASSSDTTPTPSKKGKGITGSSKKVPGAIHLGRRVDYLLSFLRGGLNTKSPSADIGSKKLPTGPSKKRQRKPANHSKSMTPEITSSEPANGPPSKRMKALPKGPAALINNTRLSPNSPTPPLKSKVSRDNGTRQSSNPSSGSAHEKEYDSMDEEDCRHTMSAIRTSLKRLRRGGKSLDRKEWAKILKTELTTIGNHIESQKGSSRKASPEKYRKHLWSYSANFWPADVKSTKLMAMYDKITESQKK

Sequence of Protein translocase subunit SecA (Escherichia coli (strain K12)) (P10408 whole entry): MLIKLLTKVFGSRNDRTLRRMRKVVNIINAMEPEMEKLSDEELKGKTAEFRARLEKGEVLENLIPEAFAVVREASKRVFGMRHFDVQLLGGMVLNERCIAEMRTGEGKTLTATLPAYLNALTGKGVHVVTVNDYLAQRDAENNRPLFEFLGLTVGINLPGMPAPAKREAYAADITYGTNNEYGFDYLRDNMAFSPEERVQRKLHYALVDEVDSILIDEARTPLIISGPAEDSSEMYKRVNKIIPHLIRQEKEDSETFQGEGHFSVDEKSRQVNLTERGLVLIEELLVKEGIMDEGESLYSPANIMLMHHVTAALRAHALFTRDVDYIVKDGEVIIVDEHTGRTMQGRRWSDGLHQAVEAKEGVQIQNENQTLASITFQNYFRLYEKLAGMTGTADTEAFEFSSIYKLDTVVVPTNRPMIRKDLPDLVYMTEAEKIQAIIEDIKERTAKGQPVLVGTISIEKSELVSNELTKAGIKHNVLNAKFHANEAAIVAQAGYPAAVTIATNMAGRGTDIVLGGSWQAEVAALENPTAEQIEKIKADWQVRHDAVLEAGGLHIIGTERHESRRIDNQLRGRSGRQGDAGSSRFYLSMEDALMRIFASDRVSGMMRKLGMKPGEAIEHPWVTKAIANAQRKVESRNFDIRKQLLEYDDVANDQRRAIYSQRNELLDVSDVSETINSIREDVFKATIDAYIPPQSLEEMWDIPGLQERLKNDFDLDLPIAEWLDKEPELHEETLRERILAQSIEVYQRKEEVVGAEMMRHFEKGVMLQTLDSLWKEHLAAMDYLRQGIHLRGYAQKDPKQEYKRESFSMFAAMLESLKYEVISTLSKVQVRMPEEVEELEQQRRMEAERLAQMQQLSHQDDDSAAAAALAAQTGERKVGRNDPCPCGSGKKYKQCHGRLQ
Sequence of Sialic acid-binding Ig-like lectin 9 (Homo sapiens) (Q9Y336 whole entry): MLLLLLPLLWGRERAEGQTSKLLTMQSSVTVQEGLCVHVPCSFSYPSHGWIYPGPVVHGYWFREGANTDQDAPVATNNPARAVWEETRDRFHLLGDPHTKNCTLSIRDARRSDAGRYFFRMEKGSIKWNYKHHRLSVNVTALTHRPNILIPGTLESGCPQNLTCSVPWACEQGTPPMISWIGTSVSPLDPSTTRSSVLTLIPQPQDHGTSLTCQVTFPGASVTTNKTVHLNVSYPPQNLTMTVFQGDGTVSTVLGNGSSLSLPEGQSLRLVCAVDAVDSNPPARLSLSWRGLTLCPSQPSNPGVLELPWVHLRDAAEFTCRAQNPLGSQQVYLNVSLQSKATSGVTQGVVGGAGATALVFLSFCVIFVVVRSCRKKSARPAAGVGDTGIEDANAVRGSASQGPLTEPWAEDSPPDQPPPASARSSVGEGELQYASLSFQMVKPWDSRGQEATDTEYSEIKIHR

Compound	Percent Effect [1]	Percent Effect [2]	Percent Effect [3]	Percent Effect [4]	Percent Effect (Trypanosoma cruzi)	Percent Effect [5]	Percent Effect [6]	Percent Effect (Homo sapiens)	Percent Effect [7]	Percent Effect [8]	Percent Effect [9]
O=C(NCCNS(=O)(=O)c1ccc2c(c1)CCCC2)c1ccoc1	-4.38%	13.3%	-3.34%	15.1%	3.41%	10.9%	5.41%	29.3%	6.01%	13.6%	0.0598%
O=C([C@H]1C[C@H]2OCC[C@H]2N(C(=O)c2ccncc2)C1)N1CCCCO1	-6.09%	16%	-5.71%	-0.495%	6.56%	-43.9%	6.33%	-5.77%	4.17%	5%	-6.72%
CCN(CC1CCCO1)C(=O)Nc1cc(OC)c(OC)cc1C (configuration not stated)	-8.28%	27.9%	-14.4%	12.7%	4.06%	-2.28%	9.26%	-8.32%	8.37%	21.5%	-9.07%
COc1ccc(C2=CCN(C(=O)CN(C)CC(N)=O)CC2)cc1	-1.62%	5.06%	0.216%	-0.305%	-19.4%	6.46%	9.42%	16.9%	3.45%	8.86%	-6.22%
O=C1CCC2(CCCN(C(=O)c3cscn3)C2)CN1CCc1c[nH]cn1 (configuration not stated)	-3.15%	7.79%	-3.24%	13.5%	6.98%	-9.65%	15.1%	-31.6%	5.38%	13.6%	-5.62%
Cc1cccc(C(=O)NC(CN2CCCC2=O)c2ccccc2)n1 (configuration not stated)	-2.94%	13.2%	-3.02%	7.02%	5.83%	6.13%	8.35%	-4.47%	5.39%	21.9%	-10.3%
O=C(O)c1nnn(-c2ccc(OC(F)(F)F)cc2)c1-c1ccncc1	-2.53%	21.1%	-1.66%	-2.5%	3.8%	3.55%	20.4%	2.21%	3.19%	15.6%	41.3%
O=C(NCc1cc[nH]n1)N1CCCCC(N2CCCC2)C1 (configuration not stated)	-3.54%	-10.5%	-9.14%	11.7%	6.44%	2.16%	1.27%	7.32%	7.39%	23.5%	3.8%
CC(NC1(CNC(=O)C(C)(C)C#N)CCOCC1)c1ccccc1 (configuration not stated)	-11.4%	0%	-1.47%	-3.49%	-3.03%	-1.74%	4.89%	7%	-7.53%	-3.7%	-3.14%
Cc1ccc(CN2CCCC3(CCN(S(=O)(=O)N(C)C)C3)C2)o1 (configuration not stated)	-4.24%	10.7%	11.3%	7.3%	-2.17%	3.03%	13.7%	9.85%	7.45%	19.2%	-3.25%
CCN1Cc2c(C(=O)NCC3CC3)ncn2-c2ccccc2S1(=O)=O	3.87%	-5.48%	-3.01%	4.85%	3.37%	-0.399%	16%	-1.54%	0%	18.5%	-2.17%
CC(C)c1n[nH]c(C2CN(C(=O)CCCn3cccn3)CCO2)n1 (configuration not stated)	0.0152%	-6.94%	-4.76%	-7.03%	-2.43%	2.21%	11.6%	-1.34%	-1.05%	0%	0.954%
O=C1CC(c2cccnc2)C2(CCN(C(=O)c3ccncc3)CC2)N1 (configuration not stated)	-4.11%	10.8%	2.03%	-3.18%	3.81%	-4.78%	17.9%	-0.901%	4.32%	15.4%	1.46%
N#Cc1ccc(OCCOc2ccccc2C(=O)N2CCOCC2)cc1	-0.304%	7.79%	-1.44%	10.7%	1.28%	-11%	12.8%	-19.7%	4.3%	13.6%	-2.37%
COc1ccc(C2=C(C)C(N3CCc4ccccc4C3)=NS2(=O)=O)cc1	-1.81%	-7.79%	1.57%	-18%	3.45%	4.52%	13.1%	9.07%	-122%	-39.7%	79.2%
CCC1=N[C@@]2(CC[C@@H]3CN(C(=O)NC(C)C)C[C@@H]32)C(=O)N1C	-5.93%	18.9%	-5.97%	2.32%	3.12%	2.92%	10.9%	1.5%	3.96%	18.3%	-6.51%
O=C(C1SCCc2sccc21)N1CCC(O)CC1 (configuration not stated)	-4.42%	-5.41%	2.06%	0.929%	-6.25%	0.833%	6.34%	5.86%	5.94%	1.22%	1.03%
COc1ccc(CN2CCc3nc(C4CCCCN4C)ncc3C2)cc1 (configuration not stated)	-0.233%	-8%	-0.187%	-0.354%	3.54%	-2.1%	28.3%	11.8%	21.3%	26.9%	-1.3%
CCS(=O)(=O)c1ccc(N2CCC(NC(=O)CCC(C)C)CC2)cc1	-1.62%	10.7%	-6.1%	12.2%	6.13%	16.1%	6.8%	27.1%	6.01%	8.64%	-4.64%
COc1ccc(OCC(=O)NC(C)c2ccccc2)c(C(=O)O)c1 (configuration not stated)	-7.92%	0%	-0.906%	3.42%	-4.4%	-0.744%	6.78%	-2.11%	-1.07%	-1.24%	-2.92%
Cc1cc(CN2CC[C@H]3C[C@H](C(=O)N4CCC(C)CC4)O[C@H]3C2)no1	-3.17%	10.8%	0.505%	-2.16%	-1.07%	2.87%	22.5%	-12.1%	0%	12.8%	-2.88%
Cc1cc(CN(C)C(=O)NCc2cccc(N3CCCC3=O)c2)no1	-4.74%	7.59%	-1.15%	7.78%	6.14%	-4.94%	-4.5%	-10.2%	1.48%	1.27%	-1.62%
